# Experimental data: PubChem BioAssay (Tox21)
# Unmarked numbers belong to inactive results. Calls of active or inactive are those of the source. The call rests on the fitted dose curve; in most records, active means well fitted curve in the direction sought with a large enough effect in the repeat runs; inconclusive means weak or mixed curves; inactive means flat fitted curve, though single readings scatter.
# Test: qHTS assay to test for compound auto fluorescence at 590 nm (red) in HEK293 cell free culture (AID 720683)
# Details: cell-free medium autofluorescence, Ex540/Em590 red; series mostly up to 91.3 µM
# Text: U.S. Tox21 Program National Center for Advancing Translational Sciences [NCATS] NIH Chemical Genomics Center [NCGC] U.S. Environmental Protection Agency [EPA] National Institutes of Environmental Health Sciences [NIEHS] National Toxicology Program [NTP] U.S. Food and Drug Administration [FDA] Tox21 Assay Overview: Compound auto fluorescence often interferes with screening of the compound library against various biological targets and signaling pathways. Some of these compounds may have fluorophoric properties. Such properties may interfere with the assay outputs resulting in false positives and/or negatives. To decrease such complications and ensure the compound activities are relevant in terms of biological response, the Tox21 10K compound library was screened for auto fluorescence. From the fluorophores used as reporter signals in our screening assays, the auto fluorescence equivalencies of compounds against three fluorophores have been evaluated: Triamterene, Fluorescein and Rose Bengal sodium for blue, green and red fluorescence, respectively. The fluorescence intensities were measured using Excitation/Emission wavelengths at 405/460nm, 485/535nm and 540/590nm for blue, green and red labels, respectively. This assay includes the red fluorescence data.
# Tox21 Assay Protocol Summary: 5 uL of culture medium (DMEM containing 10% FBS) per well was dispensed into black wall/clear bottom 1536-well plates using a Multidrop Combi Dispenser (ThermoFisher Scientific, Waltham, MA). After 23 nL compound or DMSO vehicle was transferred into assay plate by a pintool work station (Kalypsys, San Diego, CA), fluorescence intensities in the assay plates were measured by an Envision (PerkinElmer, Shelton, CT) plate reader using three labels for measuring blue, green and red fluorescence at […] 460, 535 and 590nm respectively.
# On the % scale 0 is the no-effect control and ±100 the full control effect.
SMILES,outcome,"fluorescence, % of fluorescent control"
O=C(O)c1cc(Cl)cc(Cl)c1O,inactive,–
CC(C)OC(=O)c1ccccc1C(=O)OC(C)C,inactive,–
Nc1cccc2c(N)cccc12,inactive,–
Cc1ccc(S(=O)(=O)NC(=O)NC2CCCCC2)cc1,inactive,–
CC1CCCO1 (stereo not given),inactive,–
C=CC(=O)O,inactive,–
COc1cc(S(=O)(=O)Nc2ccccc2)c(OC)cc1N,inactive,–
O=C1OC[C@H](Cc2cccc(O)c2)[C@H]1Cc1cccc(O)c1,inactive,–
O=C(O)CCS,inactive,–
O=C1CC[C@@H](C(=O)O)N1,inactive,–
Cc1ccc(Nc2c(F)cccc2Cl)c(CC(=O)O)c1,inactive,–
Nc1ccc(NC(=O)c2ccc(N)cc2)cc1,inactive,–
CCOC(=O)C(C)O (stereo not given),inactive,–
CC(=O)OC(C)C[N+](C)(C)C (stereo not given),–,0.423% [at 18.6 µM]
O=C(O)CN1C(=O)c2cccc3cccc(c23)C1=O,inactive,–
CC(=O)c1ccc[nH]1,inactive,–
CCCCCCCCCCCCCCCCCC(=O)OCC(CC)CCCC (stereo not given),inactive,–
COC1CCC=CO1 (stereo not given),inactive,–
COc1ccc(-c2cc(C(F)F)nn2-c2ccc(S(N)(=O)=O)cc2)cc1F,inactive,–
O=c1[nH][nH]c(=O)c2cc([N+](=O)[O-])ccc12,inactive,–

SMILES,outcome,"fluorescence, % of fluorescent control"
CCN(CC)c1cccc(O)c1,inactive,–
CCN(CC)C(=O)N1CCN(C)CC1,–,0.461% [at 18.6 µM]
c1ccc2sc(SSc3nc4ccccc4s3)nc2c1,inactive,–
CCNc1nc(N)nc(Cl)n1,inactive,–
Nc1ccc(F)cc1,inactive,–
COc1ccc(CCN(C)CCCN2CCc3cc(OC)c(OC)cc3CC2=O)cc1OC,inactive,–
O=C(O)c1cccc(Oc2ccccc2)c1,inactive,–
COc1ccc2nc(S(=O)Cc3ncc(C)c(OC)c3C)[nH]c2c1 (stereo not given),inactive,–
CC[C@H]1OC(=O)[C@H](C)[C@@H](O[C@H]2C[C@@](C)(OC)[C@@H](O)[C@H](C)O2)[C@H](C)[C@@H](O[C@@H]2O[C@H](C)C[C@H](N(C)C)[C@H]2O)[C@](C)(O)C[C@@H](C)CN(C)[C@H](C)[C@@H](O)[C@]1(C)O,inactive,–
COc1ccc(-n2nc(C(F)F)cc2-c2ccc(S(C)=O)cc2)cc1 (stereo not given),inactive,–
CC(C)(C(=O)c1cccnc1)c1cccnc1,–,0.0451% [at 18.6 µM]
CCCCCCOC(=O)CCCCC,inactive,–
CNC1CCCN(c2c(F)cc3c(=O)c(C(=O)O)cn(C4CC4)c3c2OC)C1 (stereo not given),inactive,–
FC(F)(F)C(F)(F)C(F)(F)C(F)(F)CCI,inactive,–
N[C@@H](Cc1cc(I)c(O)c(I)c1)C(=O)O,inactive,–
C=CC(=O)NC(C)C,inactive,–
O=S(=O)(O)CO,inactive,–
CNS(=O)(=O)c1cc(C(=O)N2CCC(CCN3C4CCC3CC(n3c(C)nc5ccccc53)C4)(c3cccc(F)c3)CC2)c(Cl)cc1F (stereo not given),inactive,–
Oc1ccc2c(c1)Cc1ccccc1-2,inactive,–
CC1=CC[C@@H]2C[C@H]1C2(C)C,–,0.0507% [at 18.6 µM]
